The source made the active and inactive calls.
Key:
[1] = small molecules captured by biotinylated probe aFSTL3 – biochemical, small-molecule microarray, fluorescence 635/667, stem cell growth factor project, primary screen (AID 1064); settings: higher = more signal;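 further: measures binding of the biotinylated anti-FSTL3 antibody to printed compounds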
[2] = binders from COS7 lysate, DM2A8 probe, primary screen, torsin A project, cell lysate, small-molecule microarray, fluorescence 635/667 (AID 1065); settings: higher = more signal, COS7 lysate expressing mutant human TOR1A
[3] = small molecules captured by biotinylated probe aFGF2 – biochemical, small-molecule microarray, fluorescence 635/667, stem cell growth factor project, primary screen (AID 1067); settings: higher = more signal;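 further: measures binding of biotinylated aFGF2 protein to printed compounds on slides; z-score merges feature fluorescence and signal-to-noise across triplicate slides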
[4] = small molecules captured by biotinylated probe aFGF10 – biochemical, small-molecule microarray, fluorescence 635/667, stem cell growth factor project, primary screen (AID 1071); settings: higher = more signal;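 further: score merges 667 nm spot intensity and signal to noise from triplicate slides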
[5] = molecular target: Neurogenic locus notch homolog protein 2 (Homo sapiens) (UniProt Q04721); experiment: small molecules binding Notch2 protein – biochemical, small-molecule microarray, 635 nm fluorescence, stem cell growth factors, primary screen (AID 1073); settings: higher = more signal
[6] = molecular target: Pro-neuregulin-1, membrane-bound isoform (Homo sapiens) (UniProt Q02297); experiment: small molecules binding neuregulin-1 protein – biochemical, small-molecule microarray, fluorescence 635/667, psychiatric disease protein project, primary screen (AID 1075); settings: NRG1 binding, 635 nm fluorescence, higher = more signal;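 further: score combines 667 nm spot fluorescence with signal to noise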
[7] = system: Neuregulin-1 EGF-like domain; experiment: small molecules binding NRG1 EGF domain – biochemical, small-molecule microarray, 635 nm fluorescence, primary screen (AID 1081); settings: higher = more signal;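 further: binding of the protein to compounds printed on small-molecule microarray slides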
[8] = FRG1 expression reporter modulators in myotubes – cell-based, C2C12 myotubes, firefly/Renilla luciferase, luminescence, FRG1 inhibition for FSHD, primary screen (AID 1084); settings: FRG1 promoter luciferase, higher = more signal, called active from +8 up or from −8 down
[9] = small molecules captured by biotinylated probe aFST – biochemical, small-molecule microarray, fluorescence 635/667, stem cell growth factor project, primary screen (AID 1086); settings: higher = more signal;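 further: score merges 667 nm fluorescence with signal-to-noise of each printed compound spot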
[10] = binders of probe aHhip on microarray, primary screen, stem cell growth factor project, biochemical, small-molecule microarray, fluorescence 635/667 (AID 1087); settings: higher = more signal;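 further: score merges spot fluorescence at 667nm with spot signal to noise ratio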
[11] = system: PRMT1 (protein arginine N-methyltransferase 1); experiment: small molecules binding arginine methyltransferase PRMT1 – biochemical, small-molecule microarray, 635 nm fluorescence, primary screen (AID 1088); settings: higher = more signal;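 further: binding of Prmt1 protein to compounds spotted on small-molecule microarray slides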
[12] = growth effects on S. cerevisiae YJM789 – YJM789 clinical isolate, OD600, 24 h, basal, primary screen (AID 1089); settings: higher = more signal, called active from +8 up or from −8 down;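 further: growth of clinical yeast isolate S. cerevisiae YJM 789 seeded 1000 cells per well; test concentration not given here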
[13] = S. pombe growth modifiers, basal conditions – strain 972, OD600, 24 h, no modulator, primary screen (AID 1090);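 further: basal condition with compound alone and no growth modifier present; test concentration not given here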; settings: S. pombe 972 growth, higher = more signal, called active from +8 up or from −8 down
[14] = budding yeast growth modifiers under rapamycin – strain BY4716, OD600, 96 h, primary screen (AID 1091); further: test concentration not given here; settings: S. cerevisiae BY4716 + rapamycin, higher = more signal, called active from +8 up or from −8 down
[15] = molecular target: Torsin-1A-interacting protein 2 (Homo sapiens) (UniProt Q8NFQ8); experiment: small molecules binding lysate-expressed LULL1 – cell lysate, human LULL1 lysate, 635/667 nm fluorescence, primary screen (AID 1092); settings: small-molecule microarray, hLULL1 lysate binding, 635 nm fluorescence; higher = more signal;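 further: probe is lysate of COS7 cells overexpressing human LULL1; score merges per-feature 667 nm fluorescence with signal-to-noise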
[16] = optical density change of DRC41 E. coli – strain DRC41, OD650, 24 h, E. coli filamentation project, primary screen (AID 1093);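 further: MC1000 strain lacking acrAB efflux and sulA so SOS filamentation is blocked; test concentration not given here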; settings: E. coli DRC41 growth, higher = more signal, called active from +8 up or from −8 down
[17] = probe aLefty2 binding to arrayed compounds – biochemical, biotinylated probe, 635/667 nm fluorescence, primary screen (AID 1094); settings: small-molecule microarray, higher = more signal;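 further: score merges spot fluorescence near 667 nm with spot signal-to-noise ratio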
[18] = system: Noggin (protein binding on small-molecule microarray); experiment: small molecules binding Noggin protein – biochemical, 635/667 nm fluorescence, primary screen (AID 1095); settings: 635 nm fluorescence, higher = more signal;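 further: score merges 667 nm feature fluorescence with signal to noise over triplicate slides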
[19] = molecular target: Neurogenic locus notch homolog protein 3 (Homo sapiens) (UniProt Q9UM47); experiment: small molecules binding NOTCH3 protein – biochemical, 635/667 nm fluorescence, primary screen (AID 1096); settings: small-molecule microarray, 635 nm fluorescence, higher = more signal
[20] = probe aEGFR binding to arrayed compounds – biochemical, biotinylated probe, 635/667 nm fluorescence, primary screen (AID 1097); settings: small-molecule microarray, higher = more signal;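 further: probe is a biotinylated anti-EGFR antibody binding compounds printed on slides; score combines fluorescence near 667 nm and signal to noise of each spot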

Chain of Neurogenic locus notch homolog protein 3 (Homo sapiens) (Q9UM47 whole entry, looked up): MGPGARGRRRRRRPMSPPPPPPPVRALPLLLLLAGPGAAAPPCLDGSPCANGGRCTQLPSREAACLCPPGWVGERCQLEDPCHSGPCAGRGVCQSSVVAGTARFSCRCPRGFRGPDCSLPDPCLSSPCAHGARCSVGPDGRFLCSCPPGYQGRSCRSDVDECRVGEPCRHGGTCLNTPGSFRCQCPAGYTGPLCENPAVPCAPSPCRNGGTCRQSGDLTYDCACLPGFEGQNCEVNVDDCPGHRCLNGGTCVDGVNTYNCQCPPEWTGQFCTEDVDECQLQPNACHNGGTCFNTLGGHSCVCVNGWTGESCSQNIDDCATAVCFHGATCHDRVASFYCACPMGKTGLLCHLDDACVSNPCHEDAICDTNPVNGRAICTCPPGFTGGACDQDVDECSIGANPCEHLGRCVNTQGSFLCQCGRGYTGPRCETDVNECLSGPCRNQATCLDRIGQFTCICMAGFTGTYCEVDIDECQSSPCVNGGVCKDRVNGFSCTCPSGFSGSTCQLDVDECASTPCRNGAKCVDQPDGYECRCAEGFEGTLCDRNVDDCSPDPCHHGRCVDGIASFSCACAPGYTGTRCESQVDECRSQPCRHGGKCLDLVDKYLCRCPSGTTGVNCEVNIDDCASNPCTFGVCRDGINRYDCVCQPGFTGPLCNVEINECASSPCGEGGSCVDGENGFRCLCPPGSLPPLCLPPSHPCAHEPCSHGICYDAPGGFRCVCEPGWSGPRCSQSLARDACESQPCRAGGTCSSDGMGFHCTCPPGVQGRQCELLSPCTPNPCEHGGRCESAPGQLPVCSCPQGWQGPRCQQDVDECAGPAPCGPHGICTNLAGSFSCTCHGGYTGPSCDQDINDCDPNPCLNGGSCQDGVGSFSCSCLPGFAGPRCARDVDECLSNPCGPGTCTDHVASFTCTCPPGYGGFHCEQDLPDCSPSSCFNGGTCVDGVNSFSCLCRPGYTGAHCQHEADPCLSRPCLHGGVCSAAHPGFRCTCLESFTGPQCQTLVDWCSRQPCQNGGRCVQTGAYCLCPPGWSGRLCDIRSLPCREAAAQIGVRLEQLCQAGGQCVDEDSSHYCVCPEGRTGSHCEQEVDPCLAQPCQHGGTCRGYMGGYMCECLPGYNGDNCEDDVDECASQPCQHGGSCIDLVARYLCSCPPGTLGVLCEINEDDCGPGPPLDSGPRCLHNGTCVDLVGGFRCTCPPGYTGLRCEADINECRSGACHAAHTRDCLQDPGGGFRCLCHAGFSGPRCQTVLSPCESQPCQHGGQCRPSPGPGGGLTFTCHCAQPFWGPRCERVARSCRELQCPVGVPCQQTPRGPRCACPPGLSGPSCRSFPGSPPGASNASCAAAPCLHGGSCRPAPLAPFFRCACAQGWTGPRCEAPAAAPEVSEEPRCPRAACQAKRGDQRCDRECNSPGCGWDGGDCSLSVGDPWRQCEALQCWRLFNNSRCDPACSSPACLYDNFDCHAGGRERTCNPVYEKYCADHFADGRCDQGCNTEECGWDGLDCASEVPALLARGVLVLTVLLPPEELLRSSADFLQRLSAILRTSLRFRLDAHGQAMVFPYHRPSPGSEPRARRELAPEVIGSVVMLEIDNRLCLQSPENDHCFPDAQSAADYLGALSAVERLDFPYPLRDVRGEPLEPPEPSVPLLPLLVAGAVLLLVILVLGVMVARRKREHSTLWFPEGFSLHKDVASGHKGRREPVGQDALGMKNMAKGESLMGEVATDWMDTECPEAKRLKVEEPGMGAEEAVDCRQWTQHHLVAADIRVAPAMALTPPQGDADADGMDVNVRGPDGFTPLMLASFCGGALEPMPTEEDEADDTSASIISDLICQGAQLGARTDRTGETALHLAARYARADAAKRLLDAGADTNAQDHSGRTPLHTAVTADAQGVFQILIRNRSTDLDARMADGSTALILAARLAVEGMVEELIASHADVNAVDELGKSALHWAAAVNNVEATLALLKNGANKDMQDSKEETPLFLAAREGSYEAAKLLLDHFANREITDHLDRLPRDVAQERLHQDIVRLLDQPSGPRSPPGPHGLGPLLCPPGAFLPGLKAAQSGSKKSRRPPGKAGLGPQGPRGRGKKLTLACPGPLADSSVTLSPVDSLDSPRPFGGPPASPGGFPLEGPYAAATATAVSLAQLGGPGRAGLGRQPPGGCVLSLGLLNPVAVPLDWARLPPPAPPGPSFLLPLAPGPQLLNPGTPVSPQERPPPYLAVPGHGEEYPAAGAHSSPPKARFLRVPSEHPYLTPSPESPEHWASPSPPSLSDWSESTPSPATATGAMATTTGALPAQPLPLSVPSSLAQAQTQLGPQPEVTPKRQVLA
Chain of Pro-neuregulin-1, membrane-bound isoform (Homo sapiens) (Q02297 whole entry, looked up, the tested form may be a part, canonical isoform): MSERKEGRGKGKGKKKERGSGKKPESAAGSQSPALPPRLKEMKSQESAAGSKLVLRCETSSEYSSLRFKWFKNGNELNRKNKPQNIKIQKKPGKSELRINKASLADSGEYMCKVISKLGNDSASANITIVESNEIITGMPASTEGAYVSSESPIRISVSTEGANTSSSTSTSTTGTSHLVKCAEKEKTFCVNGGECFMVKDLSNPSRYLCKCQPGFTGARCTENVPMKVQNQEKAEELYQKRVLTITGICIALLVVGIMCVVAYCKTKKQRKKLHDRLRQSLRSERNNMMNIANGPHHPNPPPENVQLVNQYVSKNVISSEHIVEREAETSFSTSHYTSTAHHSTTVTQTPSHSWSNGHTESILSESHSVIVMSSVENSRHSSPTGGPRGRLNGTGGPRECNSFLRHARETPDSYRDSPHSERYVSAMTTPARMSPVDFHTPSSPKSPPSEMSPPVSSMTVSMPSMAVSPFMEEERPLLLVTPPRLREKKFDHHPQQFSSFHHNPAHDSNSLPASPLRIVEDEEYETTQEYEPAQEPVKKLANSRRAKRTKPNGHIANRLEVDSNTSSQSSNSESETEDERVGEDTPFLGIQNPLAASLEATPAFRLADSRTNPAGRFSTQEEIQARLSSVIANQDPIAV
Chain of Torsin-1A-interacting protein 2 (Homo sapiens) (Q8NFQ8 whole entry, looked up): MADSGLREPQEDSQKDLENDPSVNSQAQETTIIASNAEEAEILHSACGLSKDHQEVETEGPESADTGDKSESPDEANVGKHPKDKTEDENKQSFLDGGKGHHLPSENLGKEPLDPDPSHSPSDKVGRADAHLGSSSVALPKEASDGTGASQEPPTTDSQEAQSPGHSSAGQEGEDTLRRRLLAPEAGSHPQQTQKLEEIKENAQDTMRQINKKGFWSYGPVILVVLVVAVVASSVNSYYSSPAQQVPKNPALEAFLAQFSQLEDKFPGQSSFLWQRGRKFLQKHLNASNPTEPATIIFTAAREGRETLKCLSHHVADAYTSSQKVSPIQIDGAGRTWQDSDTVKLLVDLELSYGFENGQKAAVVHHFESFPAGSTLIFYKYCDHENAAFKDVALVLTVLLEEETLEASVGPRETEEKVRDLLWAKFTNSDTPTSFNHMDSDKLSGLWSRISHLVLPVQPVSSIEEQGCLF

Row | SMILES | composite z-score [1] | composite z-score [2] | composite z-score [3] | composite z-score [4] | composite z-score [5] | composite z-score [6] | composite z-score [7] | z-score [8] | composite z-score [9] | composite z-score [10] | composite z-score [11] | z-score [12] | z-score [13] | z-score [14] | composite z-score [15] | z-score [16] | composite z-score [17] | composite z-score [18] | composite z-score [19] | composite z-score [20]
1 | COC(=O)[C@@]1(Cc2ccc(OC)cc2)[C@H]2c3cc(C(=O)N4CCCC4)n(CCc4c[nH]c5cc(F)ccc45)c3C[C@H]2CN1C(=O)c1ccccc1 | 0.785 | 0.209 | 0.0181 | 0.71 | 1.76 | 2.12 | 1.18 | -0.87 (inactive) | 2.35 | 0.28 | 1.09 | 0.548 (inactive) | 1.2 (inactive) | 1.75 (inactive) | 3.54 | 0.332 (inactive) | 0.776 | 0.103 | 1.08 | 0.103
2 | COCCOC(=O)N1C(=O)[C@@]2(c3cc(C#CC4=CCCCC4)ccc31)[C@H](C(=O)NC[C@H](O)c1ccccc1)[C@H]1C(=O)O[C@H](c3ccccc3)[C@H](c3ccccc3)N1[C@@H]2c1ccc(O)cc1 | -0.377 | 0.189 | -0.105 | 0.797 | 1.23 | 0.996 | 1.19 | 0.591 (inactive) | 0.353 | -0.0296 | 1.54 | 1 (inactive) | 0.0198 (inactive) | 1.83 (inactive) | 2.08 | 2.13 (inactive) | 0.0723 | 0.829 | 1.06 | 0.0937
3 | COC(=O)[C@@]1(Cc2ccccc2)[C@H]2c3cc(C(=O)N4CCCC4)n(Cc4ccc(C)o4)c3C[C@H]2CN1C(=O)c1ccccc1 | 0.385 | 0.225 | -0.162 | 0.0426 | 1.54 | 1.37 | 0.476 | 0.0318 (inactive) | 0.935 | 0.259 | -0.179 | -0.619 (inactive) | 0.122 (inactive) | -0.564 (inactive) | 2.6 | -0.564 (inactive) | -0.0127 | 0.231 | 0.622 | 0.0226
4 | C=CCC(OC(C)=O)[C@@H]1[C@@H](N(Cc2ccc(-c3ccccc3)cc2)C(=O)Cc2ccc(OC)cc2)c2cc(OCCCO)ccc2N1C(=O)c1ccc2ccccc2n1 (stereo not given in full) | 0.0604 | -0.11 | -0.0074 | -0.0502 | 0.0378 | -0.111 | -0.271 | -0.83 (inactive) | 0.411 | -0.0994 | -0.298 | -1.15 (inactive) | -0.832 (inactive) | -0.551 (inactive) | 1.02 | 0.374 (inactive) | 0.0171 | -0.49 | 0.0617 | -0.0784
5 | O=C1OCCC=C[C@H]2OC34C=CCN(c5ccc6ccccc6c5)C(=O)[C@H]3N(CCCCCO)C(=O)[C@@H]4C12 (stereo not given in full) | 1.05 | 2.06 | -0.116 | 0.0074 | -0.377 | 2.17 | 1.57 | -0.517 (inactive) | -0.188 | 0.0176 | 0.737 | -0.748 (inactive) | -1.64 (inactive) | -0.8 (inactive) | 2.42 | 1.12 (inactive) | -0.0953 | -0.586 | -0.039 | -0.157
6 | CCCCC=C[C@@H](NC(=O)c1cccs1)c1ccccc1 | 0.144 | 0.583 | 0.121 | 0.308 | 1.1 | 0.736 | 0.858 | -3.42 (inactive) | 0.409 | 0.913 | -0.0502 | 0.464 (inactive) | 0.845 (inactive) | 1.72 (inactive) | 2.01 | -0.312 (inactive) | 0.0812 | -0.222 | 0.955 | -0.0746
7 | CN1CCC(CCCO)=CC1c1ccc(CN2CCCC2)cc1 (stereo not given) | 1.16 | 2.31 | 0.0626 | 0.789 | 1.12 | 1.7 | 1.27 | 0.745 (inactive) | 0.612 | -0.0237 | 1.54 | -1.05 (inactive) | -2.41 (inactive) | -0.763 (inactive) | 2.18 | -0.145 (inactive) | 0.36 | 1.72 | 1.07 | 0.337
8 | C=CCNC(=O)[C@@H]1[C@H]2C(=O)O[C@H](c3ccccc3)[C@H](c3ccccc3)N2[C@H](c2ccccc2OCCO)[C@@]12C(=O)Nc1ccc(C#CC3=CCCCC3)cc12 | -0.098 | 0.571 | 0.0368 | 0.865 | 1.25 | 0.948 | 1.12 | 0.0472 (inactive) | 0.639 | 0.134 | 1.55 | 1.05 (inactive) | -3.5 (inactive) | 2.87 (inactive) | 2.75 | 1.47 (inactive) | 0.058 | 0.983 | 1.11 | -0.0185
9 | COCCOC(=O)N1C(=O)[C@@]2(c3cc(C#CCC(C(=O)OC)C(=O)OC)ccc31)[C@H](C(=O)N1CCCCCCC1)[C@H]1C(=O)O[C@H](c3ccccc3)[C@H](c3ccccc3)N1[C@@H]2c1ccc(OCCO)cc1 | 3.71 | 1.81 | 0.755 | 0.833 | 1.32 | 2.11 | 1.36 | 0.109 (inactive) | 3.4 | 2.72 | 1.54 | 1.47 (inactive) | 0.168 (inactive) | 2.66 (inactive) | 4.11 | 0.275 (inactive) | 1.66 | 2.02 | 1.05 | 1.26
10 | CCCCCN1CC=CC23O[C@@H]4/C=C\CCC(C)OC(=O)C4[C@H]2C(=O)N(CCCCCO)[C@@H]3C1=O (stereo not given in full) | -0.0551 | 0.698 | -0.0871 | -0.524 | -0.862 | 0.948 | -0.69 | 0.312 (inactive) | -0.467 | 0.344 | -0.103 | -1.46 (inactive) | -0.773 (inactive) | -1.39 (inactive) | -1.94 | 2.19 (inactive) | -0.0491 | -0.0687 | 0.0156 | -0.149

Reference: PubChem BioAssay
